Only some compounds are listed: those with a hit (about 4% of all), similar ones and a draw of the others.
DENV2 CPE rescue = DENV2-induced cell death inhibition | CPE inhibition, % at 9.99 µM | AID 651640 | actives 1.7% (n = 350,000) | DENV2-infected cells, cytopathic effect rescue, plate reader; in the data active = CPE inhibition above about 20%, passing the limit was not always enough; inconclusive = no clear call, values can overlap the other calls; tested in BHK-21 cells
ERAP1 inh = inhibitors of human ERAP1 aminopeptidase | Q9NZ08 | recombinant ERAP1, Leu-AMC fluorescence, 60 min | inhibition, % at 10.7 µM | actives 0.15% (n = 340,000) | AID 652197;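 active = mean replicate inhibition of at least 30%, or all replicates individually reaching that 30% level; inactive = mean below 30% and not every replicate reaching it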
AF4-AF9 inh = MLL-AF4/AF9 protein interaction inhibition; AID 651704; P42568; actives 0.47% (n = 350,000); inhibition, % at 10 µM; AlphaScreen, biotin-AF4 peptide binding to FLAG-AF9;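 active = every replicate reaching a set inhibition limit, whatever the replicate mean, cut at about 25% in these data; inconclusive = mean inhibition reaches that limit but some replicates miss it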
Target sequence (P42568 whole entry, looked up): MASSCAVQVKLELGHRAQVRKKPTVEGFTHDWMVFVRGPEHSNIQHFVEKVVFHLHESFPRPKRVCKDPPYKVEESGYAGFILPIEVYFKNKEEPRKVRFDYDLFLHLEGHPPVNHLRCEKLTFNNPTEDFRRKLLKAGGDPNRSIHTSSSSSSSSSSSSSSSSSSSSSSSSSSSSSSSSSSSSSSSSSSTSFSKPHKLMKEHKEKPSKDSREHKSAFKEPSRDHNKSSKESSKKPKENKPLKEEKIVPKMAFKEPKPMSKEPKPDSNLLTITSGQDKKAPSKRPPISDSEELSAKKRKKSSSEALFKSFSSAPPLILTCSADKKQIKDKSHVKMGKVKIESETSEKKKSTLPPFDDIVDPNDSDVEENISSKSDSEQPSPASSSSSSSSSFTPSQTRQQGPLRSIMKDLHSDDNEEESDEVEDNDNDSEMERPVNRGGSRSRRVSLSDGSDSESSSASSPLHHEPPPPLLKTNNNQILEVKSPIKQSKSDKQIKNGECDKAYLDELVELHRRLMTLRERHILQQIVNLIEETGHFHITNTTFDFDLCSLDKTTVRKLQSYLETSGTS
FGF22 binding-1 = shifts melting point of recombinant human FGF22. Q9HCT0. recombinant FGF22 thermal shift, SYPRO orange fluorescence; percent of sucrose octasulfate shift, DMSO zero. activity (Tm shift, normalised), % at 9.99 µM. actives 1.5% (n = 340,000);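 active = mean Tm shift, scaled 0 neutral to 100 positive control, at about 1.3% or above, every replicate too, limit read from the data; inconclusive = no clear call, values can overlap the other calls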
RAD52 anneal inh = RAD52 (human) annealing inhibition; P43351; inhibition, % at 18.7 µM; actives 0.46% (n = 360,000); recombinant RAD52 DNA annealing, FRET fluorescence;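 active = every replicate showing at least 50% inhibition; inconclusive = mean inhibition at least 50% but not in every replicate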
FGF22 binding-2 = binds human FGF22 shifting its melting temperature. shares compounds with FGF22 binding-1. recombinant FGF22 thermal shift, SYPRO orange fluorescence. thermal shift activity, °C (ΔTm) at 38 µM. actives 2% (n = 1,000). AID 720646;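 active = fitted rise in melting shift crosses a set limit at or below the top valid dose tested; inconclusive = flat fit at mid-level activity, or a poor quality fit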
SYPRO no-protein = counter-screen for FGF22 binders: compound-only thermal shift, no protein; shares compounds with FGF22 binding-1; compound-only SYPRO orange thermal shift counter-screen; AID 743019; AC50, µM (series often up to 38 µM); actives 2% (n = 1,000);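 active = rising signal whose fitted curve reaches the 0.54 level within the top valid dose, showing a melting point, actives reach about 13 µM in these data; inactive = the rest, including activity in the opposite direction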; also: value is where the raw curve crosses a fixed level and not half-maximal
Large screens that a line does not name were inactive (follow-up assays come after a bar, where shown).

CCOC(=O)CSc1c(-c2ccc(Cl)cc2)[nH]c2ccccc12	none
COc1cccc(S(=O)(=O)N2CCCCN3[C@H](CO)[C@H](c4ccc(-c5cccnc5)cc4)[C@H]3C2)c1	none
COc1cc(OC)cc(C(=O)Nc2nc3ccc(S(C)(=O)=O)cc3s2)c1	FGF22 binding-1 1.4 | FGF22 binding-2 inactive | SYPRO no-protein inactive
Oc1ccc(-c2cnc3ccccc3n2)cc1	FGF22 binding-1 25.3 | FGF22 binding-2 inactive | SYPRO no-protein inactive
O=C(N/N=C/c1c[nH]c2ccc(Br)cc12)c1ccc2c(c1)OCO2	FGF22 binding-1 2.5 | FGF22 binding-2 inactive | SYPRO no-protein inactive
O=C1Cc2ccccc2C(=O)N1c1cccc(Cl)c1	FGF22 binding-1 2.2 | FGF22 binding-2 inactive | SYPRO no-protein inactive
COC(=O)C[C@H]1C[C@H]2c3cc(NC(=O)CC4CC4)ccc3O[C@H]2[C@H](CO)O1	none
COc1cc(-c2nc(C)c(C(C)=O)n2O)ccc1OCC(=O)Nc1ccc(Cl)cc1	DENV2 CPE rescue inconclusive, FGF22 binding-1 2.5 | FGF22 binding-2 inactive | SYPRO no-protein inactive
O=C(Nc1ccc(Br)cc1F)C1CCCN(S(=O)(=O)c2cnc[nH]2)C1 (stereo not drawn)	FGF22 binding-1 2.0
COc1cccc(-c2ccc(C3[C@@H]4CN(C(=O)Cc5ccccc5)C[C@H]3N4)cc2)c1 (stereo partly drawn)	none (no result: ERAP1 inh, FGF22 binding-1, RAD52 anneal inh)
CCN1[C@H](C(=O)NCc2ccccc2)[C@@H](CO)[C@@H]2Cn3c(ccc(-c4ccccc4)c3=O)[C@@H]21	none
C[C@@H]1CN([C@H](C)CO)C(=O)c2cc(NS(C)(=O)=O)ccc2O[C@@H](C)CCCCO[C@H]1CN(C)Cc1ccncc1	FGF22 binding-1 1.7 | FGF22 binding-2 inactive | SYPRO no-protein inactive
CCc1ccc2c(c1)C(=O)c1ccccc1C2=O	FGF22 binding-1 43
O=C(C1CC1)N1[C@H](CO)[C@H]2c3ccccc3N(S(=O)(=O)c3ccccc3)C[C@H]21	FGF22 binding-1 2.0 | FGF22 binding-2 inactive | SYPRO no-protein inactive
CN(C(=O)CCc1nnc(CCCCc2ccccc2)o1)C1CCOCC1	FGF22 binding-1 1.4 | FGF22 binding-2 inactive | SYPRO no-protein inactive
c1ccc(-c2cc3nc(NCc4ccc5c(c4)OCO5)ccn3n2)cc1	FGF22 binding-1 34.6 | FGF22 binding-2 inactive | SYPRO no-protein inactive
O=C(Nc1ccc(Cl)cc1)N1C[C@@H]2[C@H](c3ccccc31)[C@H](CO)N2C(=O)C1CC1	FGF22 binding-1 3.4 | FGF22 binding-2 inactive | SYPRO no-protein inactive
CC(C)c1ccc(NC(=O)Nc2nnc([C@H]3C[C@H](O)[C@@H](CO)O3)s2)cc1	FGF22 binding-1 26.0 | FGF22 binding-2 inactive | SYPRO no-protein inactive
C/C(CC(=O)Nc1ccc2c(c1)OCCO2)=N\NC(=O)c1cccc(O)c1	none
C[C@@H]1CCCCO[C@H](CN(C)C(=O)CCC(F)(F)F)[C@H](C)CN([C@@H](C)CO)C(=O)c2cc(NC(=O)c3ccccc3)ccc2O1	none
O=C(Nc1cccc(F)c1)N1CC(=O)N2[C@@H](CO)[C@@H](c3ccc(Br)cc3)[C@@H]2C1	FGF22 binding-1 1.3 | FGF22 binding-2 inactive | SYPRO no-protein inactive
O=C(CCN1CCCCC1)N[C@H]1CC[C@@H](CCn2cc(-c3ccccc3)nn2)O[C@H]1CO	none
CCN1C(=O)C(CC(=O)Nc2ccc(OC)cc2)N(Cc2ccc3c(c2)OCO3)C1=S (stereo not drawn)	FGF22 binding-1 2.0 | FGF22 binding-2 inactive | SYPRO no-protein inactive
COc1ccc(CN(C)C[C@@H]2Oc3c(NS(=O)(=O)c4ccc(OC)cc4)cccc3C(=O)N([C@H](C)CO)C[C@H]2C)cc1	DENV2 CPE rescue inconclusive
C[C@@H]1CCCCO[C@@H](CN(C)S(C)(=O)=O)[C@H](C)CN([C@H](C)CO)C(=O)c2cc(NC(=O)Nc3ccccc3)ccc2O1	none
O=C(c1cccc(F)c1)N1CC2(C1)[C@@H](c1ccccc1)[C@H](CO)N2C(=O)C1CCC1	none (no result: FGF22 binding-1)
COC(=O)C[C@@H]1C[C@H]2c3cc(NC(=O)C4CCOCC4)ccc3O[C@H]2[C@@H](CO)O1	none
CC(C)Oc1ccc(F)cc1-c1cc(C(=O)NCc2cccs2)[nH]n1	DENV2 CPE rescue inconclusive, FGF22 binding-1 1.6 | FGF22 binding-2 inactive | SYPRO no-protein inactive
COCCNC(=O)C[C@@H]1CC[C@@H]2[C@@H](COc3ccc(NC(=O)C4CCOCC4)cc3C(=O)N2C)O1	DENV2 CPE rescue 21
Cc1ccc(S(=O)(=O)Nc2ccc3c(c2)C(=O)N([C@@H](C)CO)C[C@H](C)[C@@H](CN(C)S(=O)(=O)c2ccc(Cl)cc2)O3)cc1	none
